Our source for the growth values is PubChem BioAssay (NCI).

This is part of a sample that, as a whole, favours compounds with a hit. Of some 83,000 tested, about 20% had one in any assay.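 How to read the values: 0–100, growth inhibition (40 = 60% inhibited); 0, no net growth; -100 to 0, cell death (-40 = 40% of starting cells died; -100 = all dead).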 Unmarked numbers belong to inactive results. The source made the active and inactive calls. The calls were made as follows: active = growth percent below 10; inactive = the rest.

The subject of the first test is MALME-3M melanoma. Put plainly: NCI-60 one-dose screen, 48 h (100 = growth as untreated, 0 = no growth, -100 = all killed). The conditions noted are these: 10 µM unless noted.
As to `O=C1/C(=C/c2ccccc2)SC(=Nc2ccccc2)N1Nc1ccccc1`, the growth is -14.6% (active).
The same measure, in the same setting: the same measure for `COc1cnc2c(c1)C(=O)c1c-2n(CCCNC(C)C)c(=O)c2cc(Cl)ccc12`: -73.4% (active); for `CCSCC1CC(O)(c2ccccc2)C(c2ccccc2)C(c2ccc(F)cc2)O1` (stereo not drawn): -37.6% (active); for `CN1C(=O)C(C2=NNC(c3ccccc3C(=O)O)C2)C(=O)N(C)C1=O` (stereo not drawn): 111%.
With `NC(N)=NC1CCCCC1`, the growth is 101%.
With `COc1ccc(C(=O)OC2C(OC3C(O)COC(O[C@H]4C[C@H]5[C@@H]6CC=C7C[C@@H](O)CC[C@]7(C)[C@H]6CC[C@]5(C)[C@H]4[C@H](C)C(=O)CCC(C)C)C3OC(C)=O)OCC(O)C2O)cc1` (stereo partly drawn), the growth is -12.7% (active).
Regarding `CC(C)(C)c1ccc(OC(=O)Nc2ccccc2)cc1`, the growth was 96.6%.
For `CN1C2CCC1/C(=C\c1ccc(F)cc1)C(=O)/C2=C/c1ccc(F)cc1`, the growth is 61.7%.
Same read-out and setting: the same measure for `CCCCOC(=O)c1cc(O)c(O)c(O)c1`: 122%; for `CCOC(=O)C1OC2(CCCC2)OC1C(=O)OCC` (stereo not drawn): 107%.
As for `O=C(Nc1cccc(-n2ccc3c(NC(=O)c4ccccc4)nccc32)c1)c1ccc(N2CCOCC2)c(C(F)(F)F)c1`, the growth was 53.4%.
Turning to `CCN(CC)CCCC(C)Nc1c(-c2ccccc2)cnc2cc(Cl)ccc12` (stereo not drawn), the growth is -6.83% (active).
In the case of `O=C1C=CN2C(=O)CC=CC2[C@@H]1O` (stereo partly drawn), the growth was 133%.
Still for that read-out and setting: the same measure for `CC(=O)O[C@@H]1CC2C(C)(C)CCCC2(C)C2=C1C(=O)C(C(C)C)=CC2=O` (stereo partly drawn): -12.8% (active); for `O=C(Nc1ccc(-n2ccc3c(NC(=O)c4ccccc4)nccc32)cc1)c1ccc(N2CCOCC2)c(C(F)(F)F)c1`: 55.5%; for `COc1cc(/C=C/c2cc(/C=C/c3ccc(O)c(OC)c3)n(C(=O)Nc3ccc(F)c(Cl)c3)n2)ccc1O`: -16.8% (active).
On to `COc1cc(OC)c2sc(-c3ccc(-n4cncc4-c4ccc(OC)c(N)c4)cc3)nc2c1`, for which the growth is 82.4%.
Take `COc1ccc(C2=NNC(c3ccc(Oc4nc5c(c(=O)n(C)c(=O)n5C)n4C)c(OC)c3)C2)cc1` (stereo not drawn): the growth was 103%.
Still for that read-out and setting: with `NS(=O)(=O)c1ccc(CCn2c(SCC(=O)N/N=C/c3cccnc3)nc3ccccc3c2=O)cc1` the figure was 81.7%.
Same read-out and setting: with `O=C(NNC(=O)c1cccc(Cl)c1)c1ccccc1` the figure was 106%; with `N=c1nc(N2CCCCC2)cc(N)n1O`, 145%.
Turning to `Cc1ccc(C)c(NC(=O)c2sc3c(=O)[nH]cnc3c2C)c1`, the growth was 62.6%.
For the compound `C=CCOC(=O)C1=C(C)NC2=C(C(=O)CCC2)C1c1ccc(F)cc1` (stereo not drawn), the growth is 111%.
For the compound `COc1ccc(-c2cnc(-c3ccncc3-c3cccc(OC)c3)o2)cc1`, the growth is 92%.
For `O=C(Nc1ccncc1)C(=O)c1cn(S(=O)(=O)c2cccc(Cl)c2F)c2ccccc12`, the growth was 53.7%.
Turning to `Cc1ccccc1Nc1n[nH]c(Cc2ccccc2)n1`, the growth is 101%.
With `Oc1ccccc1-c1nnc(COc2ccc(Cl)cc2Cl)o1`, the growth was 68.3%.
As for `CS(=O)(=O)c1ccc(C(=O)N/N=C/c2ccccc2O)cc1`, the growth was 63.5%.
In the case of `CCCCCCCCCCCCCCCCCC(=O)OCCCCCCCCCCCCC`, the growth was 130%.
On the same count and under the same terms, the same measure for `COc1cc(C2CC(c3ccc(C)cc3)=NN2C=O)ccc1Oc1nc2c(c(=O)n(C)c(=O)n2C)n1C` (stereo not drawn): 87.8%; for `COc1cc(C2CC(c3ccccc3)=NN2C=O)ccc1Oc1ccnc2cc(Cl)ccc12` (stereo not drawn): 52.7%; for `NC(N)=N/N=C/c1ccc(Cl)cc1`: 88.3%.
Regarding `O=c1c2cc(Cl)ccc2oc2ccc(OCCCCCN3CCCCC3)cc12`, the growth is 74.9%.
Same read-out and setting: the same measure for `COc1cc(Cl)cc(-c2nn(C(=O)NCCN3CCOCC3)cc2-c2ccncc2)c1`: 70.2%.
Turning to `COc1ccc2nc3ccccc3c(NCc3ccc(Cl)cc3)c2c1`, the growth is -81.6% (active).
Take `CN1C(=O)N(C)C2C1NN=c1s/c(=C\c3ccc(C(F)(F)F)cc3)c(=O)n12` (stereo not drawn): the growth was 56%.
Same read-out and setting: the same measure for `C=C1C(=O)O[C@H]2[C@H]1CC/C(COC(=O)NCc1cn(C)c3ccccc13)=C\CC[C@@]1(C)O[C@@H]21`: -34.3% (active); for `c1csc(-c2cnc3nonc3n2)c1`: 100%.
On to `Nc1nc(NC2CC2)cc(-c2cccc(Cl)c2Cl)n1`, for which the growth is 64.4%.

The subject of a further test is MDA-MB-231 breast. The test is described as above. The conditions noted are these: 10 µM unless noted.
Turning to `O=C1/C(=C/c2ccccc2)SC(=Nc2ccccc2)N1Nc1ccccc1`, the growth is 12.1%.
Turning to `COc1cnc2c(c1)C(=O)c1c-2n(CCCNC(C)C)c(=O)c2cc(Cl)ccc12`, the growth was -79.7% (active).
On to `CCSCC1CC(O)(c2ccccc2)C(c2ccccc2)C(c2ccc(F)cc2)O1` (stereo not drawn), for which the growth was -8.82% (active).
Take `CN1C(=O)C(C2=NNC(c3ccccc3C(=O)O)C2)C(=O)N(C)C1=O` (stereo not drawn): the growth is 109%.
`NC(N)=NC1CCCCC1`: the growth is 117%.
As for `COc1ccc(C(=O)OC2C(OC3C(O)COC(O[C@H]4C[C@H]5[C@@H]6CC=C7C[C@@H](O)CC[C@]7(C)[C@H]6CC[C@]5(C)[C@H]4[C@H](C)C(=O)CCC(C)C)C3OC(C)=O)OCC(O)C2O)cc1` (stereo partly drawn), the growth was 10.6%.
For `CC(C)(C)c1ccc(OC(=O)Nc2ccccc2)cc1`, the growth is 109%.
Consider `CN1C2CCC1/C(=C\c1ccc(F)cc1)C(=O)/C2=C/c1ccc(F)cc1`, for which the growth was 53.7%.
On the same count and under the same terms, with `CCCCOC(=O)c1cc(O)c(O)c(O)c1` the figure was 66.4%; with `CCOC(=O)C1OC2(CCCC2)OC1C(=O)OCC` (stereo not drawn), 95.7%; with `O=C(Nc1cccc(-n2ccc3c(NC(=O)c4ccccc4)nccc32)c1)c1ccc(N2CCOCC2)c(C(F)(F)F)c1`, 20.8%.
Turning to `CCN(CC)CCCC(C)Nc1c(-c2ccccc2)cnc2cc(Cl)ccc12` (stereo not drawn), the growth was 63.1%.
On the same count and under the same terms, with `O=C1C=CN2C(=O)CC=CC2[C@@H]1O` (stereo partly drawn) the figure was 122%; with `CC(=O)O[C@@H]1CC2C(C)(C)CCCC2(C)C2=C1C(=O)C(C(C)C)=CC2=O` (stereo partly drawn), -15% (active); with `O=C(Nc1ccc(-n2ccc3c(NC(=O)c4ccccc4)nccc32)cc1)c1ccc(N2CCOCC2)c(C(F)(F)F)c1`, 52.5%.
As to `COc1cc(/C=C/c2cc(/C=C/c3ccc(O)c(OC)c3)n(C(=O)Nc3ccc(F)c(Cl)c3)n2)ccc1O`, the growth is 12.2%.
Take `COc1cc(OC)c2sc(-c3ccc(-n4cncc4-c4ccc(OC)c(N)c4)cc3)nc2c1`: the growth is 75.5%.
`COc1ccc(C2=NNC(c3ccc(Oc4nc5c(c(=O)n(C)c(=O)n5C)n4C)c(OC)c3)C2)cc1` (stereo not drawn): the growth was 93.3%.
`NS(=O)(=O)c1ccc(CCn2c(SCC(=O)N/N=C/c3cccnc3)nc3ccccc3c2=O)cc1`: the growth was 98.5%.
Regarding `O=C(NNC(=O)c1cccc(Cl)c1)c1ccccc1`, the growth is 113%.
`N=c1nc(N2CCCCC2)cc(N)n1O`: the growth is 108%.
With `Cc1ccc(C)c(NC(=O)c2sc3c(=O)[nH]cnc3c2C)c1`, the growth is 97.4%.
Regarding `C=CCOC(=O)C1=C(C)NC2=C(C(=O)CCC2)C1c1ccc(F)cc1` (stereo not drawn), the growth was 98%.
`COc1ccc(-c2cnc(-c3ccncc3-c3cccc(OC)c3)o2)cc1`: the growth is -9.9% (active).
The same measure, in the same setting: with `O=C(Nc1ccncc1)C(=O)c1cn(S(=O)(=O)c2cccc(Cl)c2F)c2ccccc12` the figure was 78.2%.
For `Cc1ccccc1Nc1n[nH]c(Cc2ccccc2)n1`, the growth is 110%.
`Oc1ccccc1-c1nnc(COc2ccc(Cl)cc2Cl)o1`: the growth was 48.2%.
Regarding `CS(=O)(=O)c1ccc(C(=O)N/N=C/c2ccccc2O)cc1`, the growth is 47.4%.
For `CCCCCCCCCCCCCCCCCC(=O)OCCCCCCCCCCCCC`, the growth is 135%.
`COc1cc(C2CC(c3ccc(C)cc3)=NN2C=O)ccc1Oc1nc2c(c(=O)n(C)c(=O)n2C)n1C` (stereo not drawn): the growth is 84.8%.
Same read-out and setting: the same measure for `COc1cc(C2CC(c3ccccc3)=NN2C=O)ccc1Oc1ccnc2cc(Cl)ccc12` (stereo not drawn): 74.6%.
Still for that read-out and setting: the same measure for `NC(N)=N/N=C/c1ccc(Cl)cc1`: 97.5%; for `O=c1c2cc(Cl)ccc2oc2ccc(OCCCCCN3CCCCC3)cc12`: 46.1%; for `COc1cc(Cl)cc(-c2nn(C(=O)NCCN3CCOCC3)cc2-c2ccncc2)c1`: 82.1%.
For the compound `COc1ccc2nc3ccccc3c(NCc3ccc(Cl)cc3)c2c1`, the growth is 24.3%.
Consider `CN1C(=O)N(C)C2C1NN=c1s/c(=C\c3ccc(C(F)(F)F)cc3)c(=O)n12` (stereo not drawn), for which the growth is 60.4%.
`C=C1C(=O)O[C@H]2[C@H]1CC/C(COC(=O)NCc1cn(C)c3ccccc13)=C\CC[C@@]1(C)O[C@@H]21`: the growth is -8.6% (active).
For `c1csc(-c2cnc3nonc3n2)c1`, the growth was 82%.
Regarding `Nc1nc(NC2CC2)cc(-c2cccc(Cl)c2Cl)n1`, the growth was 66.8%.
